Data on 39 compounds can be found in PubChem BioAssay (NCATS).

“And” between values parts separate entries of the source, which are not always exact repeats. Identical values can stand only once. Results filed as inconclusive are left out. Unmarked numbers belong to inactive results. The source made the active and inactive calls. Calls come from the whole dose curve; as a rule, active = well fitted curve in the direction sought with a large enough effect; inconclusive = small, poorly fitted or top-dose-only effect, or another doubt; inactive = no such curve, though single readings can be large; an effect the other way counts as inactive or inconclusive.
Potency is the fitted concentration of half-maximal effect.

The nature of the first assay: Viability qHTS for spleen associated tyrosine kinase inhibitor (SYKi) drug resistant MV4-11 cells (AID 1963824). Note: nearly all actives have a fitted effect of over 35% in size. The note with it: SYKi-resistant MV4-11 viability, CellTiter-Glo, 72 h; series mostly up to 45 µM; viability, % of control: at the top concentration. The method, boiled down:
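SYK inhibitor-resistant MV4-11 AML cells, 500 per well, added to predispensed compounds and incubated 72 hr at 37 C, 5% CO2. Viability measured by CellTiter-Glo luminescence after 10 min at room temperature.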
With `CC1=C2C[C@H]3[C@@H](CC=C4C[C@@H](O)CC[C@@]43C)[C@@H]2CC[C@]12O[C@@H]1C[C@H](C)CN[C@H]1[C@H]2C`, the Potency is 14.8 µM (active).

With `CC(=O)c1c(O)c(C)c(O)c(Cc2c(O)c3c(c(C(=O)/C=C/c4ccccc4)c2O)OC(C)(C)C=C3)c1O`, the Potency is 25.9 µM (active).

Turning to `COc1c2c(cc3c1OCO3)CCN(C)C2`, the “viability, % of control” value was 73.9%.

On to `C[C@]12CC[C@H]3[C@@H](CC[C@@]45O[C@H]4C(O)=C(C#N)C[C@]35C)[C@H]1CC[C@H]2O`, for which the Potency is 11.9 µM (active).

As to `CCN(CC)CCc1c[nH]c2ccccc12`, the “viability, % of control” value was 63.3% [at 155 µM].

As to `CCC(C)(C)c1ccc(O)cc1`, the “viability, % of control” value is 78.2%.

For `C[C@]12Cc3cn[nH]c3C[C@@H]1CC[C@@H]1[C@@H]2CC[C@@]2(C)[C@H]1CC[C@]2(C)O`, the Potency is 18.6 µM (active).

Turning to `CC[N+]1(C)CCCC(OC(=O)C(O)(c2ccccc2)c2ccccc2)C1` (stereo unspecified), the “viability, % of control” value was 95.4%.

For the compound `CC[n+]1c(-c2ccccc2)c2cc(N)ccc2c2ccc(N)cc21`, the Potency was 4.22 µM (active).

As for `C=C(C)[C@@H]1CCC(C)=C[C@H]1c1c(O)cc(CCCCC)cc1O`, the Potency is 16.6 µM (active).

For the compound `CC[C@@H](CO)NC(=O)[C@@H]1C=C2c3cccc4c3c(cn4C)C[C@H]2N(C)C1`, the Potency was 9.44 µM (active).

For the compound `CCCCCCCCCCCCCCCC[N+](C)(C)C`, the Potency is 1.19 µM (active).

On to `CC1(C)C(=O)N(c2ccc(C#N)c(C(F)(F)F)c2)C(=S)N1Cc1ccc(-c2cn[nH]n2)cc1`, for which the Potency is 14.8 µM (active).

For the compound `CCC(CC)(CNC(=O)CCCO)c1cccc(OC)c1`, the “viability, % of control” value is 64.5%.

As for `COc1ccc(C(c2ccc(OC)cc2)C(Cl)(Cl)Cl)cc1`, the Potency is 21.5 µM (active).

For the compound `O=[N+]([O-])c1c2ccccc2cc2ccccc12`, the Potency is 24.1 µM (active).

Take `C[C@]12CC[C@H]3[C@@H](CCC4=CC(=O)CC[C@@]43C)[C@@H]1CC[C@@H]2C(=O)O`: the “viability, % of control” value is 93.2%.

The nature of another assay: Cellular viability qHTS for adrenocortical cancer (ACC) cell line SW-13 (AID 1963989).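 For activity (max response): cells grown in serum-free medium with ITS supplement; % is set by controls: 0 for no effect and ±100 for the full control effect.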 Note: nearly all actives have a fitted effect of over 65% in size. The note with it: SW-13 ACC cells viability, CellTiter-Glo, 48 h; activity (max response): stronger effect = lower value. Put shortly: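 Here, serum-free SW-13 cultures were dosed up to 46 uM. Following 48 h, ATP-dependent luminescence (CellTiter-Glo) reported viable cells, and logistic modeling produced IC50 values.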
On to `C[C@H](Nc1ncnc2nc[nH]c12)c1nc2ccc(F)cc2c(=O)n1-c1ccccc1`, for which the activity (max response) is -19.1%.

Turning to `C=CC(=O)NCNC(=O)C=C`, the activity (max response) was -0.888%.

Turning to `COP(=S)(OC)Oc1ccc(S(=O)(=O)N(C)C)cc1`, the activity (max response) is -2.83%.

Take `Nc1nc(N)nc(NC2CC2)n1`: the activity (max response) was -6.71%.

With `CCCN1CCC[C@@H]2Cc3nc(N)ncc3C[C@H]21`, the activity (max response) is 3.03%.

Regarding `NCCc1cc(O)c(O)cc1O`, the activity (max response) was 6.64%.

With `O=C(CCl)c1ccc(Cl)cc1Cl`, the activity (max response) is -3.67%.

As for `COc1cc(CC(C)N)cc2c1OCO2` (stereo unspecified), the activity (max response) is -21.8%.

As to `C[C@H](N)[C@H](O)c1ccc(O)c(O)c1`, the activity (max response) was 5.15%.

On to `CN(C)CCc1c[nH]c2cccc(OP(=O)(O)O)c12`, for which the activity (max response) was -5.41%.

`C=CCC1(C(C)CC)C(=O)NC(=O)NC1=O` (stereo unspecified): the activity (max response) is 0.393%.

In the case of `CCCOC(=O)c1cncn1C(C)c1ccccc1` (stereo unspecified), the activity (max response) is 12%.

With `O=C(CCCN1CCC2(CC1)C(=O)NCN2c1ccccc1)c1ccc(F)cc1`, the activity (max response) was -12.3%.

For the compound `Clc1cccc(SC2CCNCC2)n1`, the activity (max response) is 3.75%.

For `Oc1cc(Cl)ccc1Oc1ccc(Cl)cc1Cl`, the Potency was 7.94 µM (active) and 13 µM (active).

As for `C[CH2][Hg][S]c1ccccc1C(=O)O`, the Potency is 2.59 µM (active).

As for `C[C@]12COC(=O)C[C@@H]1CC[C@@H]1[C@@H]2CC[C@@]2(C)[C@H]1CC[C@]2(C)O`, the activity (max response) is -23.6%.

Regarding `CCCCOC(=O)c1ccccc1C(=O)OCc1ccccc1`, the activity (max response) was 0.138%.

Consider `O=[N+]([O-])c1cc([As](=O)(O)O)ccc1O`, for which the activity (max response) is 2.65%.

Regarding `Cc1ccc(-c2nc3ccc(C)cn3c2CC(=O)N(C)C)cc1`, the activity (max response) was -1.33%.

On to `C#CCOC(C(=O)OCCN(C)C)(c1ccccc1)c1ccccc1`, for which the activity (max response) is 15.9%.

Regarding `c1ccc2nc(N3CCNCC3)ccc2c1`, the activity (max response) was -8.05%.

With `CC1=C2C[C@H]3[C@@H](CC=C4C[C@@H](O)CC[C@@]43C)[C@@H]2CC[C@]12O[C@@H]1C[C@H](C)CN[C@H]1[C@H]2C`, the activity (max response) was -8.25%.

With `CC(=O)c1c(O)c(C)c(O)c(Cc2c(O)c3c(c(C(=O)/C=C/c4ccccc4)c2O)OC(C)(C)C=C3)c1O`, the activity (max response) is -2.92%.

Consider `COc1c2c(cc3c1OCO3)CCN(C)C2`, for which the activity (max response) was -10%.

For `C[C@]12CC[C@H]3[C@@H](CC[C@@]45O[C@H]4C(O)=C(C#N)C[C@]35C)[C@H]1CC[C@H]2O`, the activity (max response) was -2%.

Turning to `CCN(CC)CCc1c[nH]c2ccccc12`, the activity (max response) is -11.9%.

`CCC(C)(C)c1ccc(O)cc1`: the activity (max response) was 0.304%.

Regarding `C[C@]12Cc3cn[nH]c3C[C@@H]1CC[C@@H]1[C@@H]2CC[C@@]2(C)[C@H]1CC[C@]2(C)O`, the activity (max response) was -0.402% and -24.7%.

With `CC[N+]1(C)CCCC(OC(=O)C(O)(c2ccccc2)c2ccccc2)C1` (stereo unspecified), the activity (max response) is 0.735%.

For `CC[n+]1c(-c2ccccc2)c2cc(N)ccc2c2ccc(N)cc21`, the Potency is 5.17 µM (active).

Take `C=C(C)[C@@H]1CCC(C)=C[C@H]1c1c(O)cc(CCCCC)cc1O`: the Potency was 31.6 µM (active).

With `CC[C@@H](CO)NC(=O)[C@@H]1C=C2c3cccc4c3c(cn4C)C[C@H]2N(C)C1`, the activity (max response) is -2.39%.

For the compound `CCCCCCCCCCCCCCCC[N+](C)(C)C`, the Potency was 7.31 µM (active).

For `CC1(C)C(=O)N(c2ccc(C#N)c(C(F)(F)F)c2)C(=S)N1Cc1ccc(-c2cn[nH]n2)cc1`, the Potency is 25.1 µM (active).

As for `CCC(CC)(CNC(=O)CCCO)c1cccc(OC)c1`, the activity (max response) was 8.71%.

As for `COc1ccc(C(c2ccc(OC)cc2)C(Cl)(Cl)Cl)cc1`, the Potency was 28.2 µM (active).

In the case of `O=[N+]([O-])c1c2ccccc2cc2ccccc12`, the activity (max response) is 8.46%.

On to `C[C@]12CC[C@H]3[C@@H](CCC4=CC(=O)CC[C@@]43C)[C@@H]1CC[C@@H]2C(=O)O`, for which the activity (max response) is 11.4%.
